Laboratory results from PubChem BioAssay (EPA / NIEHS).
Several values for one entry are separate records, joined by “and”; a condition that tells them apart may be missing. Identical values can stand only once. The source holds several records for some structures; these can differ, active in one and inactive in another. Activity calls are given as the source filed them. Rule for the calls: active = hit-call score of the fitted dose curve at least 0.9, where 1 is the maximum; inactive = score below 0.9.

Legend:
[1] = ATG_DR4_LXR_CIS: Attagene CIS-FACTORIAL HepG2 Assay for human Liver X Receptor (LXR), DR4 submotif (AID 2282929); conditions: HepG2 Attagene DR4 cis-reporter, mRNA transcription; AC50: actives raise or lower the signal unless noted; outcome: actives raise or lower the signal unless noted
Method in brief: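 HepG2, transient MRTU transfection, cis-element (DR4) promoter; 24 h compound exposure; total RNA → oligo(dT) RT → PCR → 6-FAM primer extension → HpaI cut → CE. Gain/loss vs DMSO, bidirectional fit.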

[2] = target: Aryl hydrocarbon receptor (Homo sapiens) (UniProt P35869); assay: ATG_Ahr_CIS: Attagene CIS-FACTORIAL HepG2 Assay for human Aryl Hydrocarbon Receptor (Ahr) (AID 2282930); conditions: HepG2 AhR cis-factorial reporter transcription; actives raise or lower the signal
Aryl hydrocarbon receptor (Homo sapiens), sequence (P35869 whole entry, looked up): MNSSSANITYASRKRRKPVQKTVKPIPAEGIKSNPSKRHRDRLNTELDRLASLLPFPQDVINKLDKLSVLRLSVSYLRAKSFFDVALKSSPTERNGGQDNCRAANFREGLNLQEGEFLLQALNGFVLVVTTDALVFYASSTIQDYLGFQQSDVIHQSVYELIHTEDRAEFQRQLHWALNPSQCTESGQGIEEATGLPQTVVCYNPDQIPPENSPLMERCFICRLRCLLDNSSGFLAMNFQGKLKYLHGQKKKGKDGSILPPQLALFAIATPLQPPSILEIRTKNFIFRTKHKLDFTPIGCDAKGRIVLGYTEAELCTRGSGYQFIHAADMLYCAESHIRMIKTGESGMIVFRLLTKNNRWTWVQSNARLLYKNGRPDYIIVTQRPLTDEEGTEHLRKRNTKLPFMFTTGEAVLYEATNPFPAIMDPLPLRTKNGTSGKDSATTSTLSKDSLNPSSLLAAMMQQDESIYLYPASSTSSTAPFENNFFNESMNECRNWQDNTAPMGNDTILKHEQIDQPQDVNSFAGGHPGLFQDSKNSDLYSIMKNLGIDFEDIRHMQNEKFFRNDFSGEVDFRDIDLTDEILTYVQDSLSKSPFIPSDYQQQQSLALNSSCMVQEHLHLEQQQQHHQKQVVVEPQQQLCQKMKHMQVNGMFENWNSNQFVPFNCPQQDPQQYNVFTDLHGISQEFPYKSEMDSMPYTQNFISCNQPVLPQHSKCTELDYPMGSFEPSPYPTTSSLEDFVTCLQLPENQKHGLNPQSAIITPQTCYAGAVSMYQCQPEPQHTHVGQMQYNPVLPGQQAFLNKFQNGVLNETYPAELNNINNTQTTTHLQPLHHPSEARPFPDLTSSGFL
Method in brief: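 HepG2 cells transiently transfected with cis-element-driven multiplexed reporter transcription units; endogenous transcription factor activity measured as reporter mRNA 24 h after dosing. RT-PCR, 6-FAM labelling, HpaI digestion, capillary electrophoresis; bidirectional fitting versus DMSO baseline.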

[3] = ATG_AP_2_CIS: Attagene CIS-FACTORIAL HepG2 Assay for human Activator Protein 2 (AP-2) (AID 2282932); conditions: HepG2 AP-2 cis-reporter, Attagene transcription factor profiling; AC50: actives raise or lower the signal unless noted; outcome: actives raise or lower the signal unless noted
Method in brief: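 Bidirectional curve fitting against DMSO was applied to reporter mRNA signals from HepG2 cells 24 h after dosing. Cis-promoter reporter units, transiently transfected, were read by RT-PCR plus capillary electrophoresis.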

[4] = ATG_BRE_CIS: Attagene CIS-FACTORIAL HepG2 Assay for human Bone Morphogenetic Protein (BMP) Response Element (BRE) (AID 2282933); conditions: HepG2 BMP response element reporter, Attagene transcription factor profiling; actives raise or lower the signal
Method in brief: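 HepG2 cells transiently transfected with multiplexed cis-element reporter units were dosed with chemical for 24 h. Reporter mRNA was measured by RT-PCR with fluorescent labelling, HpaI digestion and capillary electrophoresis; bidirectional fitting relative to DMSO.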

[5] = target: Retinoic acid receptor alpha (Homo sapiens) (UniProt P10276); assay: ATG_DR5_RAR_CIS: Attagene CIS-FACTORIAL HepG2 Assay for human Retinoic Acid Receptor Alpha (RARE), DR5 submotif (AID 2282934); conditions: HepG2 Attagene cis-factorial RARE DR5 reporter, mRNA; actives raise or lower the signal
Retinoic acid receptor alpha (Homo sapiens), sequence (P10276 whole entry, looked up): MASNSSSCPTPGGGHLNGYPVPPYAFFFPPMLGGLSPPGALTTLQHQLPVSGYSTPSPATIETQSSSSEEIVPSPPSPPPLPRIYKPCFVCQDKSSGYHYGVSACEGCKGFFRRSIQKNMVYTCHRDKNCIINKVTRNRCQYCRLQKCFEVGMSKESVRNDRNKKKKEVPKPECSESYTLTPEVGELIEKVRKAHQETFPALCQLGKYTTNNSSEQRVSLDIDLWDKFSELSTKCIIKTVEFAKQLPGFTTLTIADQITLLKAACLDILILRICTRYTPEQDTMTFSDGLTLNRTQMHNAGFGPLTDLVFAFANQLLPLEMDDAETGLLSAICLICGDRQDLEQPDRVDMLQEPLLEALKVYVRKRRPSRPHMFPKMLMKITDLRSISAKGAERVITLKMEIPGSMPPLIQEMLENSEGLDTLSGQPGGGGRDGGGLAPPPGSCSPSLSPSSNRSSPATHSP
Method in brief: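 HepG2 cells transiently transfected with multiplexed reporter units under cis (DR5 RARE) promoters, so endogenous transcription factor activity is measured. After 24 h compound exposure, reporter mRNA is quantified by RT-PCR with fluorescent labelling and capillary electrophoresis; bidirectional fitting versus DMSO.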

[6] = target: Transcription factor E2F1 (Homo sapiens) (UniProt Q01094); assay: ATG_E2F_CIS: Attagene CIS-FACTORIAL HepG2 Assay for human E2F Transcription Factor 1 (AID 2282935); conditions: HepG2 Attagene cis-reporter, E2F reporter RNA transcripts; actives raise or lower the signal
Transcription factor E2F1 (Homo sapiens), sequence (Q01094 whole entry, looked up): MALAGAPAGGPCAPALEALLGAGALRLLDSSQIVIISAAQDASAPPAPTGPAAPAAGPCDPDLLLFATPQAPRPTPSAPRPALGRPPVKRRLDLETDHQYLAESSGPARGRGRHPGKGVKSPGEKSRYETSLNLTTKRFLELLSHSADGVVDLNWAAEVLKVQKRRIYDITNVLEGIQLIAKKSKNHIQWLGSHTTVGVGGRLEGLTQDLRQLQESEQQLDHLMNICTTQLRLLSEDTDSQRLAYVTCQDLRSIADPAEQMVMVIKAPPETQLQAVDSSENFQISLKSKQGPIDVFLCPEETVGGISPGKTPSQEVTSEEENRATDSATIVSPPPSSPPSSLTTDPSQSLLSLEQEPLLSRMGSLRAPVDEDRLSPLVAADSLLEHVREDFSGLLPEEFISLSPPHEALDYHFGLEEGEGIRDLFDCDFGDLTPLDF
Method in brief: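 Multiplexed cis-reporter assay: HepG2, transient transfection, 24 h dosing, mRNA quantitation by labeled RT-PCR and CE.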

[7] = ATG_E_Box_CIS: Attagene CIS-FACTORIAL HepG2 Assay for human Enhancer Box (E-box) (AID 2282936); conditions: HepG2 E-box cis-reporter transcription, actives raise or lower the signal
Method in brief: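 Multiplexed CIS reporter system in transiently transfected HepG2 cells measures native transcription factor activity. Reporter RNA after 24 h exposure is profiled by RT-PCR-capillary electrophoresis.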

[8] = ATG_M_61_CIS: Attagene CIS-FACTORIAL HepG2 Assay for M61 Transcription Factor (Internal Marker) (AID 2282937); conditions: HepG2 Attagene CIS-FACTORIAL M61 internal marker reporter; actives raise or lower the signal
Method in brief: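 Human liver HepG2, transient MRTU transfection (cis promoter elements), 24 h compound. Total RNA → oligo(dT) RT → PCR → FAM label → HpaI → CE. Internal background marker; bidirectional fitting, DMSO = baseline.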

[9] = ATG_EGR_CIS: Attagene CIS-FACTORIAL HepG2 Assay for human Early Growth Response 1 (EGR1) (AID 2282938); conditions: HepG2 Attagene CIS-FACTORIAL EGR reporter mRNA; actives raise or lower the signal
Method in brief: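 Transient transfection of human HepG2 with multiple cis-regulated reporter units, chemical exposure 24 h, total RNA isolated. Reverse transcription, PCR, fluorescent labelling and capillary electrophoresis quantify reporter transcripts; activity fitted bidirectionally against DMSO.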

[10] = ATG_M_19_CIS: Attagene CIS-FACTORIAL HepG2 Assay for M19 Transcription Factor (Internal Marker) (AID 2282939); conditions: HepG2 Attagene CIS-FACTORIAL M19 internal marker reporter; actives raise or lower the signal
Method in brief: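 HepG2 cells transiently transfected with cis-regulated multiple reporter transcription units were dosed for 24 h; reporter mRNA was quantified by RT-PCR, 6-FAM primer-extension labelling, HpaI digestion and capillary electrophoresis, with bidirectional fitting against DMSO baseline.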

[11] = ATG_ERE_CIS: Attagene CIS-FACTORIAL HepG2 Assay for Estrogen Response Element (ERE) (AID 2282940); conditions: HepG2 ERE cis-reporter, Attagene RNA transcript; actives raise or lower the signal
Method in brief: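 HepG2 cells transiently transfected with cis-promoter-driven multiplexed reporter transcription units report endogenous TF activity. After 24 h compound exposure, reporter mRNA is quantified by RT-PCR with capillary electrophoresis fluorescence; bidirectional fitting versus DMSO baseline.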

[12] = ATG_Ets_CIS: Attagene CIS-FACTORIAL HepG2 Assay for human Erythroblast Transformation Specific (ETS) (AID 2282941); conditions: HepG2 ETS cis-reporter transcription; AC50: actives raise or lower the signal unless noted; outcome: actives raise or lower the signal unless noted
Method in brief: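 After transient cis-reporter transfection, HepG2 cells receive test chemical for 24 h. Reporter mRNA levels, measured by RT-PCR and capillary electrophoresis fluorescence, are analysed bidirectionally relative to the DMSO baseline.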

[13] = target: Hepatocyte nuclear factor 3-beta (Homo sapiens) (UniProt Q9Y261); assay: ATG_FoxA2_CIS: Attagene CIS-FACTORIAL HepG2 Assay for human Forkhead box A2 (FOXA2) (AID 2282942); conditions: HepG2 cis-reporter transcription factor activity, 24 h; actives raise or lower the signal
Hepatocyte nuclear factor 3-beta (Homo sapiens), sequence (Q9Y261 whole entry, looked up): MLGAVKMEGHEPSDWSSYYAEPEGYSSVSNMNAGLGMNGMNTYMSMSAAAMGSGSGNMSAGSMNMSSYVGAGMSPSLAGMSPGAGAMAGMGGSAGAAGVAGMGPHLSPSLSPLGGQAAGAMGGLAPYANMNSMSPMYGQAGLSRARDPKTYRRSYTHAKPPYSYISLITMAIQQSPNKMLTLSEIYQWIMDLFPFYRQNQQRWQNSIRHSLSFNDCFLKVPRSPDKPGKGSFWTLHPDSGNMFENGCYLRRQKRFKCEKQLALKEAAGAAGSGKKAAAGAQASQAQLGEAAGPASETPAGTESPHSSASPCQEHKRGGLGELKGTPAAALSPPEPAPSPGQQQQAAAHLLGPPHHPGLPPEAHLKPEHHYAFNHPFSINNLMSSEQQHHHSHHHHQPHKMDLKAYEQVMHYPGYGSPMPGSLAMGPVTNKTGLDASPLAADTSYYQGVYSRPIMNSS
Method in brief: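 Transient MRTU transfection of HepG2 liver cells; 24 h treatment; total RNA → oligo(dT) RT → PCR → FAM primer extension → HpaI cut → CE. Bidirectional fit vs DMSO.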

[14] = ATG_FoxO_CIS: Attagene CIS-FACTORIAL HepG2 Assay for human Forkhead box O (FoxO) (AID 2282943); conditions: HepG2 Attagene cis-reporter, FoxO element, mRNA; actives raise or lower the signal
Method in brief: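 HepG2 cells transiently transfected with cis-promoter-driven multiple reporter transcription units; 24 h after chemical dosing, reporter mRNA quantified by RT-PCR, fluorescent primer extension, HpaI digestion and capillary electrophoresis. Bidirectional fitting versus DMSO baseline.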

[15] = ATG_GATA_CIS: Attagene CIS-FACTORIAL HepG2 Assay for human GATA Binding Protein (AID 2282944); conditions: HepG2 GATA cis-element reporter, Attagene multiplex mRNA; actives raise or lower the signal
Method in brief: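 HepG2 cells transiently transfected with multiplexed cis-element reporter units reflecting endogenous transcription factor activity; reporter mRNA measured after 24 h dosing by RT-PCR, 6-FAM labeling, HpaI digestion and capillary electrophoresis. Bidirectional fitting versus DMSO baseline.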

[16] = target: Bile acid receptor (Homo sapiens) (UniProt Q96RI1); assay: ATG_IR1_CIS: Attagene CIS-FACTORIAL HepG2 Assay for human Nuclear Receptor Subfamily 1 Group H Member 4 (NR1H4), IR1 submotif (AID 2282946); conditions: IR1 reporter transcription, actives raise or lower the signal
Bile acid receptor (Homo sapiens), sequence (Q96RI1 whole entry, looked up): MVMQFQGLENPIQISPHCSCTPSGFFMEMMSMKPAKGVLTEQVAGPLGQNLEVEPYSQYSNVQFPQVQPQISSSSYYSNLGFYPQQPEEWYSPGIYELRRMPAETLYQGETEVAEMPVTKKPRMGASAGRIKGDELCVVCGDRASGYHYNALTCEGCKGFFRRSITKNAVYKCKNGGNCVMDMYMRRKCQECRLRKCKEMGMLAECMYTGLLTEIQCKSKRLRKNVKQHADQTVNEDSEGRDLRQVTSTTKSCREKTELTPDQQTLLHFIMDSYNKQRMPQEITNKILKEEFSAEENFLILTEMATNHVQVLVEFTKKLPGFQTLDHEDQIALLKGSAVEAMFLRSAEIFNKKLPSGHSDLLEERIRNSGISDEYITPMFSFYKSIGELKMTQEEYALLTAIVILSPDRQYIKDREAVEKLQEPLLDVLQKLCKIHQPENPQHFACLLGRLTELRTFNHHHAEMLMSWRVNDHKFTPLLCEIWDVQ
Method in brief: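 Transient MRTU transfection, HepG2; 24 h dosing; RNA → RT-PCR → 6-FAM primer extension → HpaI digest → capillary electrophoresis fluorescence. Gain/loss of signal fitted relative to DMSO.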

[17] = ATG_GRE_CIS: Attagene CIS-FACTORIAL HepG2 Assay for human Glucocorticoid Response Elements (GRE) (AID 2282947); conditions: HepG2 GRE cis-reporter, Attagene multiplex mRNA; AC50: actives raise or lower the signal unless noted; outcome: actives raise or lower the signal unless noted
Method in brief: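 Following 24 h chemical exposure of transiently transfected HepG2 cells, total RNA was reverse-transcribed and reporter cDNA amplified, fluorescently labelled and sized by capillary electrophoresis. Signal gain or loss was fitted relative to DMSO vehicle.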

[18] = ATG_ISRE_CIS: Attagene CIS-FACTORIAL HepG2 Assay for human Interferon Regulatory Factor 1 (IRF1) binding to an Interferon-Stimulated Response Element (ISRE) (AID 2282948); conditions: HepG2 ISRE cis-reporter (Attagene), mRNA transcription readout; actives raise or lower the signal
Method in brief: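 Quantitation relies on labelled RT-PCR fragments separated by capillary electrophoresis. Human HepG2 cells bearing cis-promoter reporter constructs were treated 24 h; DMSO served as baseline for bidirectional fitting.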

[19] = ATG_GLI_CIS: Attagene CIS-FACTORIAL HepG2 Assay for human Zinc Finger Protein GLI1 (AID 2282945); conditions: HepG2, Attagene cis-factorial reporter mRNA, GLI element; actives raise or lower the signal
Method in brief: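 HepG2 cells transiently transfected with cis-promoter multiplexed reporter units report endogenous transcription factor activity. After 24 h chemical exposure, reporter mRNA was quantified by RT-PCR, 6-FAM labelling, HpaI digestion and capillary electrophoresis, with bidirectional fitting against DMSO.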

[20] = ATG_AP_1_CIS: Attagene CIS-FACTORIAL HepG2 Assay for human Activator Protein 1 (AP-1) (AID 2282931); conditions: HepG2 Attagene cis-factorial AP-1 reporter mRNA; actives raise or lower the signal
Method in brief: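 Transient MRTU transfection of HepG2 → 24 h chemical treatment → RNA isolation, RT-PCR, 6-FAM labelling, HpaI digest → capillary electrophoresis. Fit: bidirectional, DMSO negative control.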

Measured: AC50

O=CC(F)(F)C(F)(F)C(F)(F)C(F)F
not listed: [19] | [20]
inactive: all other assays above

CCC(C)c1nccnc1OC (stereo unspecified)
not listed: [9] | [14] | [20]
inactive: all other assays above

CCCCCCCCCCCC[N+](C)(C)CCCCCCCCCCCC
active: [3] 168 µM | [12] 36.3 µM | [18] 100 µM
not listed: [20]
inactive: all other assays above

FCOC(C(F)(F)F)C(F)(F)F
not listed: [2] | [19]
inactive: all other assays above

Cc1ccc(N=Nc2c(O)ccc3ccccc23)c(C)c1
active: [20] 5.87 µM | [11] 5.07 µM
not listed: [2]
inactive: all other assays above

NC(=NCCCCCCN=C(N)/N=C(\N)Nc1ccc(Cl)cc1)/N=C(\N)Nc1ccc(Cl)cc1
active: [20] 49.5 µM | [3] 16.9 µM | [4] 3.85 µM and 3.17 µM | [6] 48.6 µM | [7] 26.8 µM and 23.9 µM | [9] 5.68 µM | [10] 26.1 µM | [11] 4.6 µM | [14] 22.9 µM | [17] 23.2 µM and 25.6 µM | [18] 5.9 µM and 6.55 µM
inactive: [1] | [20] | [3] | [4] | [6] | [7] | [8] | [9] | [10] | [11] | [13] | [14] | [15] | [17] | [18]

CN(Cc1cnc2nc(N)nc(N)c2n1)c1ccc(C(=O)N[C@@H](CCC(=O)O)C(=O)O)cc1
not listed: [2] | [17] | [19]
inactive: all other assays above

CCCCc1ccc2ccccc2c1S(=O)(=O)O
not listed: [14] | [20]
inactive: all other assays above

O=C1OC(=O)c2cc(-c3ccc4c(c3)C(=O)OC4=O)ccc21
not listed: [2]
inactive: all other assays above

CCC(=O)C=Cc1ccc(OC)cc1
active: [1] 68.2 µM | [18] 100 µM
not listed: [9] | [20]
inactive: all other assays above

Oc1ccc(Cc2ccccc2O)cc1
active: [11] 7.8 µM
not listed: [2]
inactive: all other assays above

O=C1c2ccccc2C(=O)c2c(O)c(O)cc(O)c21
active: [2] 0.303 µM | [7] 8.54 µM | [11] 2.42 µM
not listed: [3] | [20]
inactive: all other assays above
